Source: PubChem (ICCB-Longwood Screening Facility, Harvard Medical School)
PV pol inh = inhibitors of poliovirus RNA polymerase binding and polymerization | poliovirus polymerase elongation, fluorescence polarization; hits give low values | % elongation, % (compound at 16.7 µg/mL) | 150,000 tested, 0.66% active; in the data active = % elongation below about 90%
Target sequence (P03300 1749-2209 limits assumed): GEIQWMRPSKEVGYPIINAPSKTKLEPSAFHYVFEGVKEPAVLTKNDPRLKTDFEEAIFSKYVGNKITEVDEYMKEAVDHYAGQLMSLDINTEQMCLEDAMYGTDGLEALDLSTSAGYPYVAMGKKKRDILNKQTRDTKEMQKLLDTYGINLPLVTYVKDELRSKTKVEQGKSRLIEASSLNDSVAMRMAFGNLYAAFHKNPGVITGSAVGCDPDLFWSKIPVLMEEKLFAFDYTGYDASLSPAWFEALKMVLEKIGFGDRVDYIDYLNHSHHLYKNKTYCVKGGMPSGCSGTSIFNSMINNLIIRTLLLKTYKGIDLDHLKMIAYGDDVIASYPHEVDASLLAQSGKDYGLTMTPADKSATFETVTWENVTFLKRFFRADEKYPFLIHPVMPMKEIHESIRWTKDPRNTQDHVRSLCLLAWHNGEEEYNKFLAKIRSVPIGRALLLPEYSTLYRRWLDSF
Mtb MbtI inh = MbtI salicylate synthase inhibition. purified MbtI enzyme, fluorescence intensity read-out. P9WFX0. AID 493033. inhibition, % (no concentration beside the values). 100,000 tested, 0.89% active; in the data active = inhibition mostly above about 56%, no sharp cut-off; inactive = mostly below about 77%
Mtb MenB inh = Mtb MenB enzyme inhibition. P9WNP5. MenB enzyme assay, absorbance read-out. inhibition, % (concentration not given with the values). 100,000 tested, 0.43% active. AID 540299; in the data active = inhibition above about 21%, passing the limit was not always enough
* hit, by the source's call; i = inactive; · = not tested or not shown; ! = repeats disagree. Most compounds without a hit are left out; they make up all but 1.5% or so of the library.

SMILES	PV pol inh	Mtb MbtI inh	Mtb MenB inh
COc1cccc(C(O)C(F)(F)F)c1 (stereo unspecified)	100.0	8.1	28.8*
O=C(OCc1ccc2ccccc2c1)c1ccco1	100.0	-12.4	-15.3
CC(NS(=O)(=O)c1ccc(Br)cc1)C(=O)NCc1ccco1 (stereo unspecified)	100.0	12.1	37.2*
O=C1C2C3c4ccccc4C(c4ccccc43)C2C(=O)N1CCN1CCNCC1 (stereo unspecified)	101.0	-14.6	-4.7
N#C/C(=C\C=C\c1ccco1)C(N)=S	84.0*	68.2	-57.5
Cc1ccc2nc(C)cc(C(=O)O)c2c1	102.0	0.6	32.7*
O=C(CC1C(=O)Sc2[nH]c(=O)sc21)c1ccc(F)cc1 (stereo unspecified)	55.0	84.8*	59.1*
CCC(C(=O)NC1CCCC1)N(C(=O)Cn1nnc(-c2ccc(C)cc2)n1)c1ccc2c(c1)OCCO2 (stereo unspecified)	101.0	7.2	32.7*
CC(C)Cn1cc(NC(=O)N2CCN(c3ccccc3)CC2)c2ccccc2c1=O	98.0	-20.0	0.2
CCn1c2ccccc2c2cc(NC(=O)C3SC(=Nc4ccc(Cl)cc4)C(C(=O)NCc4ccco4)=C3N)ccc21 (stereo unspecified)	104.0	0.1	-11.7
CCNC(=S)N1CCN(Cc2ccccc2)CC1	105.0	-7.4	2.3
Fc1ccc(NC(=S)Nc2ccccc2)cc1	103.0	·	-3.2
Nc1nonc1/C(=N/O)N1CCCC1	101.0	7.8	26.2
CC(Sc1ccccc1)C(=O)NCc1ccco1 (stereo unspecified)	102.0	9.7	-4.1
CN(C)S(=O)(=O)c1cccc(-c2nnc(SCc3cc(Cl)cc4c3OCOC4)n2N)c1	80.0*	86.2	-27.9
CCC(CC)C(=O)Nc1c(-c2ccccc2)nc2cc(C)ccn12	100.0	114.8	-13.0
CNc1cc(=O)n(C)c(=O)[nH]1	101.0	-5.8	-33.5
COc1ccc(N/N=C(\C#N)C(=O)Nc2ccc(C)c(C)c2)cc1	76.0	5.9	-72.0
O=S(=O)(c1ccccc1)c1ccc2c(c1)Sc1ccccc1N2	101.0	0.3	-20.6
CSc1nc2nc(N)nc(N)c2s1	103.0	·	-13.8
C=CCn1c(CSc2nnc(-c3ccccc3)n2C)n[nH]c1=S	101.0	-5.1	2.7
CC(C)N1C(=O)c2ccccc2CC1(C)C(=O)NC1CCCCCC1 (stereo unspecified)	99.0	6.8	-3.3
COc1cccc(C2NS(=O)(=O)N=C3CCCCCN32)c1OC(F)F (stereo unspecified)	103.0	3.0	-13.4
O=C1C=CC(=O)N1c1ccc2c(c1)OCO2	102.0	98.8*	22.7
CC(C)C[C@H](NC(=O)[C@@H](O)[C@H](N)Cc1ccccc1)C(=O)O	103.0	-11.9	-7.6
SMILES	PV pol inh	Mtb MbtI inh	Mtb MenB inh
Cc1nc2[nH]n(-c3ccccc3)c(=O)c2c(C)c1CCC(=O)Nc1ccccc1	104.0	9.6	-17.0
CCCc1[nH]n(-c2ccccc2)c(=O)c1C(C)=NCCOC	103.0	11.8	29.9
CN1CCC2(CC1)N=C(c1ccccc1)C(=S)N2	101.0	14.8	-23.3
NC(=S)Cc1nc2n(n1)Cc1ccccc1-2	83.0*	76.9*	-15.9
Cc1cccc(-c2nnn3c2nc(N2CCN(C(=O)c4ccco4)CC2)c2cc(Cl)ccc23)c1	101.0	1.8	-11.3
O=C(c1ccc(F)cc1)N1CCc2ccccc2C1	85.0*	·	-16.0
COc1ccc(CCNc2nc(C)nc3c2nnn3Cc2ccccc2)cc1OC	100.0	-3.2	38.8*
CC1(C)OC(=O)C(=Cc2cccn2-c2ccc(S(N)(=O)=O)cc2)C(=O)O1	94.0	·	-187.0
Cc1ccc(-c2nc(I)ccc2O)cc1	99.0	i	38.6*
O=C(Cc1cn2ccsc2n1)OCc1ccc(Cl)c(Cl)c1	104.0	-7.0	-40.0
COc1ccc(NC(=O)c2cc3ccc(O)cc3oc2=Nc2ccc(C(=O)O)cc2)cc1	107.0	6.5	-89.5
CS(=O)(=O)Cc1ccc(Oc2ccc(NS(C)(=O)=O)cc2)cc1	100.0	·	-28.2
O=C1C(Nc2cccc(O)c2)=C(n2nnc3ccccc32)C(=O)c2ccccc21	51.0*	8.8	-55.5
O=C(O)C1CCCN(C(=O)c2ccc(Cl)cc2)C1 (stereo unspecified)	101.0	-0.4	·
Cn1c(SCC(=O)c2ccc(F)cc2)nnc1-c1ccccc1Br	102.0	·	·
N#C/C(=C\c1ccco1)C(N)=S	92.0	41.7	-214.1
Cc1ccc(NC(=O)Nc2cn(CC(C)C)c(=O)c3ccccc23)cc1N(C)C	73.0*	·	·
CC(Sc1nnc(N)s1)c1nc2ccccc2c(=O)[nH]1 (stereo unspecified)	101.0	-2.6	-14.8
CN(C)CCCNCc1ccco1	103.0	-2.0	-22.2
CC1=N/C(=C/c2ccccc2)C(=O)O1	103.0	2.2	-8.3
CCC1CCCCN1CCCNC(=O)c1cn(C)c2ccc(S(=O)(=O)N(C)C3CCCCC3)cc2c1=O (stereo unspecified)	30.0*	·	·
O=C(/C=C/CC(=O)OC1CCCC1)OC1CCCC1	103.0	-8.1	1.3
CN(C)C(=O)CN(c1ccccc1)S(=O)(=O)c1ccccc1	107.0	14.1	-6.6
CCc1cccc(NC(=O)C2COc3ccccc3O2)c1 (stereo unspecified)	102.0	8.2	-5.4
O=C1c2ccccc2C(=O)c2c1ccc(O)c2O	98.0	0.0	2.7
SMILES	PV pol inh	Mtb MbtI inh	Mtb MenB inh
CC1CC(C)(C)NC(=S)N1CC(=O)Nc1ccc(Cl)cc1 (stereo unspecified)	100.0	4.2	-20.1
CCN(CC)c1ccc(NS(=O)(=O)c2cc3[nH]c(=O)c(=O)[nH]c3cc2C)c(C)c1	85.0*	·	·
COC(=O)c1sc(=S)n(-c2cccc(C)c2)c1N	95.0	32.6	-20.9
Nc1nonc1C(=O)NCCN=Cc1ccccc1O	106.0	5.8	-8.7
CC(C)Cn1cc(NC(=O)N2CCN(c3cccc(C(F)(F)F)c3)CC2)c2ccccc2c1=O	103.0	·	·
COc1ccc(C(=S)N2CCCC2)cc1OC	101.0	6.2	1.3
O=C1CCCc2cc(S(=O)(=O)NCC3CCC(C(=O)N4CCCCCC4)CC3)ccc2N1 (stereo unspecified)	104.0	-5.5	-27.8
CCS(=O)(=O)c1ccc2oc(Nc3ccc(C(C)C)cc3)nc2c1	70.0*	65.5	-19.6
CC(=O)NCc1ccc(C(=O)COC(=O)Cc2n[nH]c(=O)c3ccccc23)o1	101.0	-61.8	-31.5
CC(C)N(Cc1nnc(-c2ccccc2)o1)C(=O)COc1ccc(C#N)cc1	115.0	-7.1	-23.3
CN(C)c1nc(N)c(C#N)c(CC#N)c1C#N	80.0*	6.0	16.1
Nc1nc(-c2cccs2)c(C(=O)C(F)(F)F)s1	100.0	63.0*	-5.9
CC(=O)Nc1cccc(N2C(=O)C=CC2=O)c1	105.0	95.5*	-58.4
CCCN(CCC)C1=CC(=O)C(C)=C(C)C1=O	86.0*	-26.3	-33.7
Cc1nc(C(F)(F)F)ccc1C(=O)NCC1CC1	100.0	-7.4	-1.2
O=C1C=CC(=O)N1c1ccccc1	102.0	99.0*	-2.7
O=C(CSc1nnc(Cc2ccccc2)o1)N(c1ccccc1)c1ccccc1	98.0	74.7*	32.6
N#CC(C#N)=Cc1c(Cl)nc2sccn12	67.0*	-7.8	-105.3
O=C1c2ccccc2C(=O)N1c1ccccc1	101.0	0.7	-34.0
COc1ccc(C(=O)N2CC(C)CC(C)C2)cc1 (stereo unspecified)	100.0	-5.5	-4.8
CCOc1ccc(NC(=O)CCCn2c(=O)[nH]c3ccccc3c2=O)cc1	100.0	-8.1	-9.6
COc1ccccc1N1C(=O)c2ccc(-c3nc4cc(Cl)ccc4c(=O)o3)cc2C1=O	108.0	·	-26.4
